Experimental data published in PubChem BioAssay.
Inconclusive results are not listed. Active and inactive are the calls of the source.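 How the source made its calls, unless noted: active means differentiation response of at least 50%, scaled between solvent and reference control, from cells with both markers; inactive means the rest.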

What was measured:
[1] = rapamycin-like changes in RPL19A-GFP expression – cell-based, S. cerevisiae, multiplex flow cytometry, primary screen (AID 1862; in the data active means percent of DMSO control GFP below about 86%;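 further: lower values mimic rapamycin by blocking the RPL19A rise seen in DMSO cells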); conditions: S. cerevisiae RPL19A-GFP strain, flow cytometry fluorescence, 3 h; at 10 µM; stronger effect = lower value
[2] = TOR pathway GLN3 branch reporter MEP2-GFP changes – S. cerevisiae, multiplex flow cytometry, primary screen (AID 1867;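 active means GFP response, as percent of the DMSO control, above the screen-wide mean plus 3 SD, about 139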;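 further: median GFP channel fluorescence of barcode-gated MEP2-GFP cells measured by flow cytometry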); conditions: S. cerevisiae MEP2-GFP strain, 3 h, at 10 µM, stronger effect = higher value, 100% means same as DMSO wells
[3] = TOR pathway RTG branch CIT2 reporter changes – S. cerevisiae, GFP fusion, multiplex flow cytometry, primary screen (AID 1870;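 active means percent response above a set limit, the screen-wide mean plus 3 SD, cut at about 130% in these data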;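 further: barcoded CIT2-GFP strain pooled with four other GFP strains with rapamycin as positive control; median GFP fluorescence per well over plate mean of DMSO wells so 100% = DMSO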); conditions: S. cerevisiae CIT2-GFP expression, 3 h, at 10 µM, stronger effect = higher value
[4] = TOR pathway LAP4-GFP level changes – S. cerevisiae, multiplex flow cytometry, primary screen (AID 1873;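 active means GFP signal, as percent of the solvent control, above the screen mean plus 3 SD, about 149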); conditions: S. cerevisiae LAP4-GFP expression, 3 h, at 10 µM, stronger effect = higher value
[5] = yeast AGP1-GFP level changes, GLN3 branch – cell-based, multiplex flow cytometry, S. cerevisiae, primary screen (AID 1887;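 active means GFP signal above the screen-wide mean plus 3 SD, that is over about 124.5% of the solvent control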;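 further: AGP1-GFP fusion strain of S. cerevisiae within a five-strain barcoded multiplex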); conditions: 3 h, at 10 µM, stronger effect = higher value
[6] = reduced mouse 2C T cell binding to pMHC/ICAM-1 vesicles – MLPCN validation set, flow cytometry, LFA-1/ICAM-1 modulator project, pilot screen (AID 2523;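 active means response below a set limit, under 55% cells CD8-positive and vesicle-bound, and CD8 cells' 90th-percentile brightness under 279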;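 on vesicle binding response: mean PE anti-B7-1 fluorescence of CD8+ cells relative to row control; 100% = QL9-loaded vesicles with DMSO vehicle in the same plate row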); conditions: 2C mouse CD8+ T cells, at 7 µM, stronger effect = lower value; double positive events: measured here: CD8+/vesicle+ event percentage
[7] = molecular target: Integrin beta-1 (Homo sapiens) + Integrin alpha-4 (Homo sapiens) (UniProt P13612+P05556); assay: alpha4beta1 integrin LIBS antibody binding reduction – U937 cells, HUTS-21 mAb, flow cytometry, validation set, VLA-4 allosteric modulator project, pilot screen (AID 2674;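 active means inhibition above 50%, about 3 SD of the validation set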;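 further: antibody binding induced by the VLA-4 ligand LDV present at three times its Kd; 0% = LDV ligand with antibody and no compound and 100% = antibody without LDV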); conditions: HUTS-21 LIBS mAb binding, at 6.7 µM, stronger effect = higher value, binding induced by LDV ligand
[8] = calorie-restriction mimetic ROS inhibitors, yeast – validation compound set, pilot screen (AID 2706;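 active means superoxide response below 65% of plate, a cut near 3 SD across the whole screen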;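 further: yeast exposed to compound for one week at 30 degrees C before staining; 100% = mean of all compound wells on the same plate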); conditions: S. cerevisiae aging, superoxide DHE fluorescence; at 10 µM; stronger effect = lower value
[9] = molecular target: Beta-adrenergic receptor kinase 1 (Homo sapiens) (UniProt P25098); assay: GRK2 binders displacing RNA aptamer, biochemical, validation, human GRK2, bead flow cytometry (AID 488806;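 active means aptamer binding inhibition above 30%, about 3 SD of noise from non-fluorescent compounds; inactive means inhibition at or below 30%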); conditions: bead-bound GRK2, FAM-aptamer displacement, at 10 µM, stronger effect = higher value
[10] = molecular target: Beta-2 adrenergic receptor (Homo sapiens) (UniProt P07550); assay: agonist-induced loss of surface beta2AR – cell-based, FAP fluorogen, flow cytometry, validation set, pilot screen (AID 504459;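 active means percent response above 42, roughly 3 SD of non-fluorescent test compounds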;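 further: agonist-driven loss of surface beta2AR via internalization measured by FAP dye flow cytometry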); conditions: Am2.2-beta2AR cells, at 10 µM, stronger effect = higher value
[11] = molecular target: AP-2 complex subunit beta (Homo sapiens) (UniProt P63010); assay: beta-arrestin/AP2 interaction blockers – biochemical, validation set, GST-AP2 beads, flow cytometry, pilot screen (AID 504541;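 active means inhibition above 54%, about 3 SD of non-fluorescent compounds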;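 further: AP2 carries R879A mutation and is captured from E. coli lysate; bead-bound FITC arrestin peptide fluorescence measuring arrestin peptide binding to AP2; 0% = DMSO wells and 100% = excess unlabeled arrestin peptide control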); conditions: FITC arrestin peptide, at 10 µM, stronger effect = higher value, AP2 beta2 appendage fragment, R879A mutant
[12] = cytosolic pH regulators acting via V-ATPase – S. cerevisiae, pHLuorin, HTS validation (AID 504600; in the data active means response above about 15%;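 further: plate controls were DMSO for no effect and reference compound for full effect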); conditions: V-ATPase proton transport, at 10 µM, stronger effect = higher value
[13] = tested on: anti-desmoglein-3 scFv antibody binding to human DSG3; assay: blockers of pathogenic pemphigus antibody–desmoglein-3 binding – biochemical, validation compound set, bead-based, flow cytometry, pilot screen (AID 588368;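 active means binding below the plate cutoff, the plate median minus 3 SD, with a reading above zero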;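 further: signal is the median channel fluorescence of bead-bound GFP antibody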); conditions: Protein G beads, DSG3-Fc, scFv-GFP binding, at 10 µM, stronger effect = lower value
[14] = Nile Red efflux blockade in pump-expressing yeast – validation compound set, multiplex, phenotypic, pilot screen (AID 588506;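 active means efflux inhibition above 0.42, the validation set average plus 4 SD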;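 further: Nile Red retained in cells so higher fluorescence means more efflux inhibition; 0 = negative control wells and 1 = enniatin B 25 µM full block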); conditions: S. cerevisiae pump-expressing triplex, Nile Red efflux flow cytometry; at 10 µM; stronger effect = higher value; the pumps come from Candida albicans
[15] = molecular target: ATP-binding cassette sub-family B member 6 (Homo sapiens) (UniProt Q9NP58); assay: blockers of ABCB6-driven porphyrin uptake – K562-ABCB6 cells, flow cytometry, validation set, pilot screen (AID 588550;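 active means inhibition above the screen-wide mean plus 3 SD, about 51%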;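 further: 0% = DMSO wells and 100% = benzethonium chloride 70 µM positive control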); conditions: K562-ABCB6 porphyrin accumulation, 1 h, at 10 µM, stronger effect = higher value
[16] = AML differentiation inducers, ER-HoxA9 marrow cells – cell-based, GFP/MAC1 double positive, flow cytometry, validation set, primary screen (AID 588685); conditions: stronger effect = higher value, normalized: vehicle 0, fulvestrant 100;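 further: compound exposure lasts four days before antibody staining and flow analysis; 0% = DMSO wells and 100% = 5 µM fulvestrant positive control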

Chain of Beta-2 adrenergic receptor (Homo sapiens) (P07550 whole entry, looked up): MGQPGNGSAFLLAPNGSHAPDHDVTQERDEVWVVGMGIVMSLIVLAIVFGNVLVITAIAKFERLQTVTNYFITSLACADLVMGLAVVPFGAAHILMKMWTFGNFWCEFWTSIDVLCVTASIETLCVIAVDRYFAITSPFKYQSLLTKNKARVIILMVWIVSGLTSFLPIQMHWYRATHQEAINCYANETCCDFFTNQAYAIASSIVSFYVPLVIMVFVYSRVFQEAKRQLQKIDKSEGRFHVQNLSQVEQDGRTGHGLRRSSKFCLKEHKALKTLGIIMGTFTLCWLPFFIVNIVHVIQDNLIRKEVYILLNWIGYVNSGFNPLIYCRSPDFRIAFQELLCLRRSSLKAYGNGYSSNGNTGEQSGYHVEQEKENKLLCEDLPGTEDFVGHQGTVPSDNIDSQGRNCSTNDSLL
Chain of AP-2 complex subunit beta (Homo sapiens) (P63010 whole entry, looked up, the tested form may be a part, one chain of several): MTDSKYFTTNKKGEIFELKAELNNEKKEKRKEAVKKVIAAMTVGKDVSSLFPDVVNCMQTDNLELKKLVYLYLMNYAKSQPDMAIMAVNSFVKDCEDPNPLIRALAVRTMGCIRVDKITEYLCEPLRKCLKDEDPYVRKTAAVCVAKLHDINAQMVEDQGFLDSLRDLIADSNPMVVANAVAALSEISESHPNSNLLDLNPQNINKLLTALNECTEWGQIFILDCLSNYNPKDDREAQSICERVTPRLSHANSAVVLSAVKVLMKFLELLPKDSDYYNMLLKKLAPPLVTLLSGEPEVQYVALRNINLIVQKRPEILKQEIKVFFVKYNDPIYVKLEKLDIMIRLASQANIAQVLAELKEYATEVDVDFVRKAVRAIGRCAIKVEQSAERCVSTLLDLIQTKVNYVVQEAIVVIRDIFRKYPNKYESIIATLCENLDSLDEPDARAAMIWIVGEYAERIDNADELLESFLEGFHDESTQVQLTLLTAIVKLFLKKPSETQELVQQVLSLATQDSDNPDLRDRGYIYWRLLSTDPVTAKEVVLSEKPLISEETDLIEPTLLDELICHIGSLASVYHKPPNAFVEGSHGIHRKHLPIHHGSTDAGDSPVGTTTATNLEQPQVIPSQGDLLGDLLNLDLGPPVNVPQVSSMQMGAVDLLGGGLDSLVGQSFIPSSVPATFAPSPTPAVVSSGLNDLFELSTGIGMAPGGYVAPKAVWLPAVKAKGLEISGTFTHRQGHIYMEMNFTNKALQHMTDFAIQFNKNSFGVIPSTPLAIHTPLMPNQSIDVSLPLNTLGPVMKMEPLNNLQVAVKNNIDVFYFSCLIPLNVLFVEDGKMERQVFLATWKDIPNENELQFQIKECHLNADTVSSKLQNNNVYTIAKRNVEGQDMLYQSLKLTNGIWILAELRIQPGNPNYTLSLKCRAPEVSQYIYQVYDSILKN
Chain of Beta-adrenergic receptor kinase 1 (Homo sapiens) (P25098 whole entry, looked up): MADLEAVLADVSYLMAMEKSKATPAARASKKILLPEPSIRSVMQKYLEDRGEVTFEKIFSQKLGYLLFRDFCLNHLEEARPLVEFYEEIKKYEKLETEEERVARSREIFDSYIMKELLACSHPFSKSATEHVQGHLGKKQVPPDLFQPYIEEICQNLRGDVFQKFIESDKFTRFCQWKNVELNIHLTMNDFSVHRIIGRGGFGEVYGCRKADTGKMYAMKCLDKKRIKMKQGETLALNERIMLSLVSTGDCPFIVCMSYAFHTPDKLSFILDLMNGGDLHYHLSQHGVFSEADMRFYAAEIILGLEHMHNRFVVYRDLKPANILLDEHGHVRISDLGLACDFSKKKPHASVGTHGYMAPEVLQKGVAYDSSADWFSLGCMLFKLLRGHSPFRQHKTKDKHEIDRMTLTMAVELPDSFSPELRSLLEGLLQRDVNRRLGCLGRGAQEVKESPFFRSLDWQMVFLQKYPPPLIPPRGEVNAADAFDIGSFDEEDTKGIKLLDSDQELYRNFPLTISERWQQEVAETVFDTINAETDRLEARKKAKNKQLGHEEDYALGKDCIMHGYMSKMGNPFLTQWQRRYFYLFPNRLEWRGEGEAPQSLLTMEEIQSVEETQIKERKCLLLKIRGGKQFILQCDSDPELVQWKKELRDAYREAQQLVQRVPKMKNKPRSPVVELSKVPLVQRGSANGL
Chain of ATP-binding cassette sub-family B member 6 (Homo sapiens) (Q9NP58 whole entry, looked up): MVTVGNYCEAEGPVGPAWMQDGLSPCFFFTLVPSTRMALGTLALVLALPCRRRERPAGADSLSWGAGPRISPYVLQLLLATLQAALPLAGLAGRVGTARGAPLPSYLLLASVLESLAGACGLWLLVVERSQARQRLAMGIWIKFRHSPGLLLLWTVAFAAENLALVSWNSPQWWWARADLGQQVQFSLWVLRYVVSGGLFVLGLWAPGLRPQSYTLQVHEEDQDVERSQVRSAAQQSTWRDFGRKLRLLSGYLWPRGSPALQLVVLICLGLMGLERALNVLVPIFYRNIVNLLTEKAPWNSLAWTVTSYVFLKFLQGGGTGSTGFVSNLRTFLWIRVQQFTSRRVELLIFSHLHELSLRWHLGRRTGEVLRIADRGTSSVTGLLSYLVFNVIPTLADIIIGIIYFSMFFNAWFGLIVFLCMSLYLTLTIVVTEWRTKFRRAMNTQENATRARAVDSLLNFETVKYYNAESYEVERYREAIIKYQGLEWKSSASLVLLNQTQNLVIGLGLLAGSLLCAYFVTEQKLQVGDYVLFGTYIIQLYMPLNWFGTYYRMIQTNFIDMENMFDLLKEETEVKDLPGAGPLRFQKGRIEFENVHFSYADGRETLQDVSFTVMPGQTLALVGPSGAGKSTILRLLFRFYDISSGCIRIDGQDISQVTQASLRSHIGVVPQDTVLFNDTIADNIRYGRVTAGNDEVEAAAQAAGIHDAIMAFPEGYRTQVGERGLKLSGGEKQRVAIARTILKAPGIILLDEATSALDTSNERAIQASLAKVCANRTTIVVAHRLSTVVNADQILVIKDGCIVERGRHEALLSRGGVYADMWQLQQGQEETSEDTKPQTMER
Chain of Integrin beta-1 (Homo sapiens) + Integrin alpha-4 (Homo sapiens) (P05556 whole entry, looked up): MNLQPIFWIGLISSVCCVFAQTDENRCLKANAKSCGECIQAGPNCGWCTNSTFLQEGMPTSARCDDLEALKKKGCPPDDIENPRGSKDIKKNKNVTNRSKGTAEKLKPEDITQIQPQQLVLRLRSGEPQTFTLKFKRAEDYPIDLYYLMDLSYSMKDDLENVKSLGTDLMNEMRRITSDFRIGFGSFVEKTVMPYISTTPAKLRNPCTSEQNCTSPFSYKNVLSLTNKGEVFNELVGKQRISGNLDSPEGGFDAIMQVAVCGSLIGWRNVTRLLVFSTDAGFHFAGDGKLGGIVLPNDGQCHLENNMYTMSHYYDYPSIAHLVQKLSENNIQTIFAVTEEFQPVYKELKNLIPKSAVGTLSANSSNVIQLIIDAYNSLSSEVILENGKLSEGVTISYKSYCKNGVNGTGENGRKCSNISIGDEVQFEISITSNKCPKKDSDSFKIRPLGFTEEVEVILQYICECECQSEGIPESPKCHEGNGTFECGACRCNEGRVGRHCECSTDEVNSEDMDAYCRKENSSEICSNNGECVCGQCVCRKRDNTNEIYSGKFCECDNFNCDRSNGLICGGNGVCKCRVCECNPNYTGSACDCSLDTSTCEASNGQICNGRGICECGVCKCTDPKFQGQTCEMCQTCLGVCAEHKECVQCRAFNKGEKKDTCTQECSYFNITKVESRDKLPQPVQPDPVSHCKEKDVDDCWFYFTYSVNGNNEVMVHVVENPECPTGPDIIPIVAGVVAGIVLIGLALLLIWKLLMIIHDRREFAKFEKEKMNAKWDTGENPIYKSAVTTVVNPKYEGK
Chain of Integrin beta-1 (Homo sapiens) + Integrin alpha-4 (Homo sapiens) (P13612 whole entry, looked up): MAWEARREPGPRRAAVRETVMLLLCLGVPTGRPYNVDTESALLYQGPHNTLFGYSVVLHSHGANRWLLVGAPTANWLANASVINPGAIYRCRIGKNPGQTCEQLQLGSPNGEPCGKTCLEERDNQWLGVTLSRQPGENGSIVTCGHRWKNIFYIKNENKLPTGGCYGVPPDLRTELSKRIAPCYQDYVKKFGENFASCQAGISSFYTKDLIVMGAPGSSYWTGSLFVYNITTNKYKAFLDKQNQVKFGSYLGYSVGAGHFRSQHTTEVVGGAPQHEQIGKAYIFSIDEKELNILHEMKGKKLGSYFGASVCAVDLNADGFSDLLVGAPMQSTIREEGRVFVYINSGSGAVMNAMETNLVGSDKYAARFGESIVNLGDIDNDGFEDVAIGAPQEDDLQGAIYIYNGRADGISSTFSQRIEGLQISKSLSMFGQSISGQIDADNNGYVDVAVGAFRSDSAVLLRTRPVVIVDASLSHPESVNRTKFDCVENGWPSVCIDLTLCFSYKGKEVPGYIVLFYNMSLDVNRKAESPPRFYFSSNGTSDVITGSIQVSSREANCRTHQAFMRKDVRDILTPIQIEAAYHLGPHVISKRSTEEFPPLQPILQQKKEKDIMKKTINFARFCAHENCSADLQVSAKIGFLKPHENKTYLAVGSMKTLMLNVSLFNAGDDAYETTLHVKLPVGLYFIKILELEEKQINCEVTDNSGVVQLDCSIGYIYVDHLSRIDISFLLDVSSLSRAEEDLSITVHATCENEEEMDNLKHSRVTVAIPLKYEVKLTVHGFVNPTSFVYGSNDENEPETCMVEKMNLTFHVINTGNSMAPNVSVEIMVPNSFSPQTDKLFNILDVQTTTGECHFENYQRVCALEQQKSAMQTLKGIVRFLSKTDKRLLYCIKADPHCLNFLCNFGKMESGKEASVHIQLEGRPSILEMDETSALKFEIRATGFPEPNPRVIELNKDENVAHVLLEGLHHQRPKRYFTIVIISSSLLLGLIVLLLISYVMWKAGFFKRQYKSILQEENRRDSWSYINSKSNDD

SMILES	percent of DMSO control GFP [1]	GFP response vs DMSO [2]	percent response of DMSO control [3]	GFP response vs DMSO [4]	GFP response, % of DMSO [5]	double positive events [6] [%]	vesicle binding response [6]	inhibition [7]	superoxide response (% of plate) [8]	aptamer binding inhibition [9]	response [10]	inhibition [11]	response [12]	binding (% of control) [13]	efflux inhibition (fraction of control) [14]	inhibition [15]	differentiation response [16]
CC(=O)N1CCN(c2ccc(OC[C@H]3CO[C@](Cn4ccnc4)(c4ccc(Cl)cc4Cl)O3)cc2)CC1	105% (inactive)	108% (inactive)	111% (inactive)	109% (inactive)	111% (inactive)	63.3	188% (inactive)	4.27% (inactive)	100% (inactive)	-2% (inactive)	0.01% (inactive)	6.3% (inactive)	-2.33% (inactive)	98.1% (inactive)	0.59 (active)	-9% (inactive)	-10.4% (inactive)
COc1ccc(-c2nc3c(=O)n(C)c(=O)[nH]c3n2CCc2ccccc2)cc1	111% (inactive)	103% (inactive)	115% (inactive)	93.1% (inactive)	104% (inactive)	64	232% (inactive)	13.2% (inactive)	107% (inactive)	0% (inactive)	12.6% (inactive)	-0.08% (inactive)	-6.09% (inactive)	99.3% (inactive)	-0.13 (inactive)	3% (inactive)	-23.2% (inactive)
COC(=O)c1sccc1NC(=O)Nc1ccccc1F	100% (inactive)	103% (inactive)	105% (inactive)	88.2% (inactive)	101% (inactive)	69.3	197% (inactive)	5.61% (inactive)	93.7% (inactive)	-3% (inactive)	2% (inactive)	-3.3% (inactive)	-6.01% (inactive)	103% (inactive)	-0.28 (inactive)	23% (inactive)	7.13% (inactive)
Cc1ccc(-c2nn(-c3cccc(F)c3)cc2CN2CCN(c3ccccn3)CC2)o1	101% (inactive)	107% (inactive)	92% (inactive)	123% (inactive)	101% (inactive)	54.2	2920% (inactive)	0.94% (inactive)	95.7% (inactive)	5% (inactive)	25.4% (inactive)	5.48% (inactive)	-6.07% (inactive)	101% (inactive)	0.37 (inactive)	12% (inactive)	-23.2% (inactive)
COc1ccc(CC(=O)NCC2(c3ccc(OC)c(OC)c3)CCOCC2)cc1	103% (inactive)	96.3% (inactive)	104% (inactive)	82.8% (inactive)	89.7% (inactive)	54	175% (inactive)	5.03% (inactive)	102% (inactive)	8% (inactive)	-10.1% (inactive)	-7.91% (inactive)	0.74% (inactive)	99.3% (inactive)	-0.35 (inactive)	-23% (inactive)	-12% (inactive)
Cc1ccc2c(c1)c(=O)c1c3n2CCN(C(=O)CCl)C3CC1 (stereo not given)	96.3% (inactive)	102% (inactive)	97% (inactive)	106% (inactive)	111% (inactive)	58.2	198% (inactive)	-10.5% (inactive)	108% (inactive)	18% (inactive)	-25.7% (inactive)	20.6% (inactive)	-19.6% (inactive)	96.7% (inactive)	0.46 (active)	1% (inactive)	0.92% (inactive)
COc1ccc(C(=O)NCc2cccnc2)cc1	103% (inactive)	101% (inactive)	98.6% (inactive)	85.4% (inactive)	94.6% (inactive)	58.3	247% (inactive)	11.9% (inactive)	105% (inactive)	7% (inactive)	3.58% (inactive)	-8.5% (inactive)	1.75% (inactive)	101% (inactive)	-0.13 (inactive)	6% (inactive)	-24.8% (inactive)
CC(=O)[C@@H]1[C@@H](C(=O)c2ccc(C)cc2)[C@]2(C(=O)Nc3ccccc32)[C@H]2C=Cc3cc(F)ccc3N12	97.4% (inactive)	102% (inactive)	90.1% (inactive)	117% (inactive)	100% (inactive)	61.3	161% (inactive)	-119% (inactive)	112% (inactive)	4% (inactive)	40.7% (inactive)	4.08% (inactive)	-5.02% (inactive)	98.9% (inactive)	-0.03 (inactive)	2% (inactive)	8.8% (inactive)
COc1cc(NC(=S)NN2CCN(C)CC2)cc(OC)c1OC	105% (inactive)	108% (inactive)	116% (inactive)	92% (inactive)	106% (inactive)	62.3	240% (inactive)	7.85% (inactive)	91.4% (inactive)	3% (inactive)	-10.5% (inactive)	-10.5% (inactive)	2.58% (inactive)	105% (inactive)	-0.04 (inactive)	13% (inactive)	5.13% (inactive)
COCCn1c(SCCOc2ccccc2)nc2ccccc2c1=O	99.8% (inactive)	108% (inactive)	103% (inactive)	103% (inactive)	96.8% (inactive)	54	154% (inactive)	6.95% (inactive)	104% (inactive)	5% (inactive)	-6.97% (inactive)	-3.51% (inactive)	0.42% (inactive)	103% (inactive)	0.36 (inactive)	18% (inactive)	1.28% (inactive)
